We go through 40 molecules from PubChem BioAssay (NCATS).

Activity calls are given as the source filed them. Calls follow the shape of the dose curve; as a rule, active = well fitted curve in the direction sought with a large enough effect; inconclusive = small, poorly fitted or top-dose-only effect, or another doubt; inactive = no such curve, though single readings can be large or run the other way.

The test can be described thus: Cellular Toxicity (caspase-3) HUV-EC-C (AID 656).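 Also: cells exposed to compound for 16 h.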 As to conditions: HUV-EC-C cells, caspase-3 activation (apoptosis), vehicle = 0, 100 µM tamoxifen = 100%; series mostly up to 92.2 µM; caspase-3 activation: at the top concentration. An excerpt: NIH Chemical Genomics Center [NCGC]
NIH Molecular Libraries Screening Centers Network [MLSCN]
National Institutes of Environmental Health Sciences [NIEHS]
National Toxicology Program [NTP]
We have developed a 1536-well cell-based assay for quantitative high throughput screening (qHTS) against a number of cell lines to determine in vitro caspase 3/7 of small molecules. This particular assay uses the HUV-EC-C cell line which is derived from normal human vascular endothelial cells.
NCGC Assay Protocol Summary:
The Caspase-Glo 3/7 assay (Promega) is a homogeneous method to measure caspase-3 and caspase-7 activities in cultured cells. The quantitation of caspase 3/7 activity is based on the cleavage of a peptide-aminoluciferin substrate. After caspase cleaves the substrate the free aminoluciferin is liberated and serves as the substrate of luciferase, which generates the light. The luminescent signal is proportional to amount of caspase 3/7 activity present.
Using the Caspase-Glo 3/7 assay, the amount of caspase 3/7 activity was measured in the HUV-EC-C cell line with complete culture medium following compound treatment for 16 hours. The assay was performed in opaque white 1536-well plates. In the screen, tamoxifen and doxorubicin were used as positive controls. Library compounds were measured for their ability to cause the activation of caspase 3/7 in the cell line, as reflected by an increase in luminescence signal, in a concentration-dependent manner. Data were normalized to the controls for basal activity (DMSO only) and 100% stimulation (100 uM tamoxifen). AC50 values were determined from concentration-response data modeled with the standard Hill equation.
qHTS protocol for caspase 3/7 assay in HUV-EC-C cell line
[Step] [Parameter] [Value] [Description]
1. Reagent; 5 uL; 1000 HUV-EC-C cells/well
2. Time; 5 hr; 37 °C incubation
4. Controls; 23 nL; Tamoxifen 0.23 uM to 100 uM & doxorubicin 7.0 pM to 100 uM
5. Time; 16 hr; 37 °C incubation
6. Reagent; 5 uL; Caspase-Glo 3/7 reagent
7. Time; 20 min; Room Temperature
8. Detection; Luminescence; Viewlux plate reader
Keywords: caspase 3/7, apoptosis, HUV-EC-C cell line, luminescence, NTPHTS, NTPHTS_NCGC, NIEHS, EPA, DSSTox, MLSMR, MLSCN, NIH Roadmap, qHTS, NCGC
Regarding `Cc1ccccc1[N+](=O)[O-]`, the “caspase-3 activation” value was 0.146% (inactive). Next, `CCNCC`: -1.05% (inactive); `CCC#N`: 0.322% (inactive); `N#CC(Cl)(Cl)Cl`: -0.295% (inactive). Then `ClCCOCCCl`, with 0.0251% (inactive); and `C=COC(C)=O`, with -1.28% (inactive); and `CC(=O)[O-].CC(=O)[O-].CC(=O)[O-].[Cr+3]`, with -3.08% (inactive).

Regarding `C=CC(=O)OCC(C)C`, the “caspase-3 activation” value was -4.37% (inactive). Next, `CCSC(=O)N1CCCCCC1`: -2.21% (inactive). Then `O=[N+]([O-])/C=C/c1ccccc1`, with -7.3% (inactive); and `ClC=CCl`, with 0.349% (inactive); and `CCOP(=S)(OCC)SCCSCC`, with -6.84% (inactive).

`C/C=C/CC#N`: the “caspase-3 activation” value was -1.12% (inactive). Take `Nc1cc(Cl)ccc1O`: the “caspase-3 activation” value is 2.09% (inactive).

Regarding `COc1c(C(C)(C)C)cc([N+](=O)[O-])c(C)c1[N+](=O)[O-]`, the “caspase-3 activation” value is -1.29% (inactive). Then `CCCCCCCCCCCCCl`, with -3.84% (inactive). Next, `O=C(O)C(Cl)Br` (stereo not given): -0.00764% (inactive).

For the molecule `Nc1ncc([N+](=O)[O-])s1`, the “caspase-3 activation” value was -1.66% (inactive). As to `CC(=O)NNc1ccccc1`, the “caspase-3 activation” value was -7.59% (inactive).

Consider `Nc1ccccc1-c1ccccc1`, for which the “caspase-3 activation” value was -1.04% (inactive). Then `O=C(O)C(Br)CBr` (stereo not given), with -0.209% (inactive). Next, `BrCC(Br)C1CCC(Br)C(Br)C1` (stereo not given): -0.987% (inactive); `CC[N+](=O)[O-]`: -2.14% (inactive). Next, `CC(C)(COCC1CO1)COCC1CO1` (stereo not given): 4.01% (inactive); `CN(C)c1ccc(N)cc1`: -6.86% (inactive). As for `CC(C)OS(C)(=O)=O`, the “caspase-3 activation” value was -1.19% (inactive). Next, `COc1ccccc1N`: 3.64% (inactive). Next, `O=Cc1ccc(Cl)cc1Cl`: 4.73% (inactive); `O=C(Cl)c1ccccc1F`: -3.05% (inactive); `Oc1cc(Cl)c(Cl)c(Cl)c1Cl`: -0.118% (inactive). Take `Cc1cc(-c2cc(C)c(N)c(C)c2)cc(C)c1N`: the “caspase-3 activation” value was 3.12% (inactive). Next, `Nn1cnnc1`: 6.82% (inactive); `ClC(Br)Br`: -3.35% (inactive). Next, `O=C(O)c1cc(Cl)ccc1Cl`: 1.22% (inactive); `[N-]=[N+]=[N-]`: 0.611% (inactive). Next, `C=CC(=O)OC`: -2.46% (inactive). `Cc1cccc(C)c1N`: the “caspase-3 activation” value is 0.982% (inactive). Then `COC(=O)c1ccccc1N`, with -2.23% (inactive). Then `O=S(=O)(O)F`, with -2.03% (inactive); and `CCCCNC(=O)n1c(NC(=O)OC)nc2ccccc21`, with -7.05% (inactive).
